Assay results reported in PubChem BioAssay AID1159580 (chemical genetic matrix, 2015).
The campaign covered roughly 5,500 compounds. About 2,000 (36%) were called active. Another 18% or so got no clear call; they are omitted. Cut-off read from the data, not from the text of the source: active = normalized growth mostly below about 0.91 (no sharp cut-off); inconclusive = no clear call, values can overlap the other calls; inactive = mostly above about 0.92. Some of the results follow.

Assay: chemical genetic growth profiling, strain panel (AID 1159580);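 note: tested at 20 µM; growth read once vehicle control cultures reached saturation at 30 °C; 1 = growth at the plate median or of vehicle wells; lower values mean less growth of the strain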
Conditions: growth OD

Measured: normalized growth

C[C@]12C=CC(=O)C=C1CCC1C3C[C@@H](O)[C@](O)(C(=O)CO)[C@@]3(C)C[C@H](O)[C@@]12F (some centres undefined)
inactive: S. cerevisiae deletion strains, locus YJR066W, strain TOR1, hits give low values 0.952 | S. cerevisiae deletion strains, locus YJR075W, strain HOC1, hits give low values 1.01 | S. cerevisiae deletion strains, locus YKL009W, strain mrt4, hits give low values 0.983 | S. cerevisiae deletion strains, locus YKL068W, hits give low values 0.992 | S. cerevisiae deletion strains, locus YKL085W, strain MDH1 (second series), hits give low values 0.983 | S. cerevisiae deletion strains, locus YKL085W, strain MDH1, hits give low values 0.983 | S. cerevisiae deletion strains, locus YKL160W, strain elf1, hits give low values 0.957 | S. cerevisiae deletion strains, locus YKL190W, strain CNB1, hits give low values 1 | S. cerevisiae deletion strains, locus YKR001C, strain vps1, hits give low values 0.944 | S. cerevisiae deletion strains, locus YKR026C, strain gcn3, hits give low values 0.985 | S. cerevisiae deletion strains, locus YKR091W, strain srl3, hits give low values 0.985 | S. cerevisiae deletion strains, locus YLL001W, strain dnm1, hits give low values 1.01 | S. cerevisiae deletion strains, locus YLL026W, hits give low values 0.964 | S. cerevisiae deletion strains, locus YLL041C, strain sdh2, hits give low values 0.985 | S. cerevisiae deletion strains, locus YLR027C, strain aat2, hits give low values 0.998 | S. cerevisiae deletion strains, locus YLR039C, strain RIC1, hits give low values 1.01 | S. cerevisiae deletion strains, locus YLR058C, strain SHM2, hits give low values 1.01 | S. cerevisiae deletion strains, locus YLR102C, strain apc9, hits give low values 0.981 | S. cerevisiae deletion strains, locus YLR113W, strain HOG1, hits give low values 1.01 | S. cerevisiae deletion strains, locus YLR221C, strain rsa3, hits give low values 1.01 | S. cerevisiae deletion strains, locus YLR258W, strain gsy2, hits give low values 0.983 | S. cerevisiae deletion strains, locus YLR262C, strain YPT6 (second series), hits give low values 0.996 | S. cerevisiae deletion strains, locus YLR262C, strain YPT6, hits give low values 1.02 | S. cerevisiae deletion strains, locus YLR268W, strain sec22, hits give low values 0.953 | S. cerevisiae deletion strains, locus YLR320W, strain mms22, hits give low values 0.98 | S. cerevisiae deletion strains, locus YLR330W, strain CHS5, hits give low values 1.01 | S. cerevisiae deletion strains, locus YLR342W, strain FKS1 (second series), hits give low values 1 | S. cerevisiae deletion strains, locus YLR342W, strain FKS1, hits give low values 0.982 | S. cerevisiae deletion strains, locus YLR357W, strain rsc2, hits give low values 0.941 | S. cerevisiae deletion strains, locus YLR370C, strain arc18, hits give low values 0.991 | S. cerevisiae deletion strains, locus YLR371W, strain rom2, hits give low values 0.987 | S. cerevisiae deletion strains, locus YLR384C, strain iki3, hits give low values 0.993 | S. cerevisiae deletion strains, locus YLR418C, strain cdc73, hits give low values 0.968 | S. cerevisiae deletion strains, locus YML016C, strain PPZ1, hits give low values 1.01 | S. cerevisiae deletion strains, locus YML032C, strain rad52, hits give low values 0.974 | S. cerevisiae deletion strains, locus YML120C, strain ndi1, hits give low values 0.99 | S. cerevisiae deletion strains, locus YML124C, strain tub3, hits give low values 0.981 | S. cerevisiae deletion strains, locus YMR058W, strain fet3, hits give low values 1.04 | S. cerevisiae deletion strains, locus YMR078C, strain ctf18, hits give low values 0.989 | S. cerevisiae deletion strains, locus YMR125W, strain sto1, hits give low values 0.942 | S. cerevisiae deletion strains, locus YMR129W, hits give low values 0.988 | S. cerevisiae deletion strains, locus YMR205C, strain PFK2, hits give low values 0.958 | S. cerevisiae deletion strains, locus YMR223W, strain ubp8, hits give low values 0.991 | S. cerevisiae deletion strains, locus YMR231W, strain pep5, hits give low values 0.989 | S. cerevisiae deletion strains, locus YMR263W, strain SAP30, hits give low values 1.01 | S. cerevisiae deletion strains, locus YMR307W, strain GAS1, hits give low values 0.991 | S. cerevisiae deletion strains, locus YNL067W, strain RPL9B, hits give low values 1.01 | S. cerevisiae deletion strains, locus YNL071W, strain lat1, hits give low values 0.983 | S. cerevisiae deletion strains, locus YNL183C, strain NPR1, hits give low values 0.961 | S. cerevisiae deletion strains, locus YNL209W, strain ssb2, hits give low values 0.978 | S. cerevisiae deletion strains, locus YNL233W, strain BNI4, hits give low values 1.01 | S. cerevisiae deletion strains, locus YNL248C, strain rpa49, hits give low values 0.925 | S. cerevisiae deletion strains, locus YNL250W, strain rad50, hits give low values 0.985 | S. cerevisiae deletion strains, locus YNL271C, strain bni1, hits give low values 0.971 | S. cerevisiae deletion strains, locus YNL298W, strain CLA4, hits give low values 0.98 | S. cerevisiae deletion strains, locus YNL307C, strain MCK1, hits give low values 0.975 | S. cerevisiae deletion strains, locus YNL322C, strain KRE1 (second series), hits give low values 0.944 | S. cerevisiae deletion strains, locus YNR049C, strain mso1, hits give low values 0.985 | S. cerevisiae deletion strains, locus YNR052C, strain pop2, hits give low values 0.988 | S. cerevisiae deletion strains, locus YOL006C, strain TOP1, hits give low values 1.06 | S. cerevisiae deletion strains, locus YOL012C, strain htz1 1.1 | S. cerevisiae deletion strains, locus YOL147C, strain pex11, hits give low values 0.975 | S. cerevisiae deletion strains, locus YOR001W, strain rrp6, hits give low values 1.02 | S. cerevisiae deletion strains, locus YOR061W, strain CKA2, hits give low values 1.01 | S. cerevisiae deletion strains, locus YOR069W, strain VPS5, hits give low values 1.01 | S. cerevisiae deletion strains, locus YOR070C, strain gyp1, hits give low values 0.979 | S. cerevisiae deletion strains, locus YOR080W, strain dia2, hits give low values 0.987 | S. cerevisiae deletion strains, locus YOR083W, strain WHI5, hits give low values 0.901 | S. cerevisiae deletion strains, locus YOR106W, strain vam3, hits give low values 0.924 | S. cerevisiae deletion strains, locus YOR136W, strain idh2, hits give low values 0.986 | S. cerevisiae deletion strains, locus YOR144C, strain elg1, hits give low values 0.985 | S. cerevisiae deletion strains, locus YOR184W, strain ser1, hits give low values 0.974 | S. cerevisiae deletion strains, locus YOR231W, strain MKK1, hits give low values 0.983 | S. cerevisiae deletion strains, locus YOR265W, strain rbl2, hits give low values 0.969 | S. cerevisiae deletion strains, locus YOR270C, strain vph1, hits give low values 0.988 | S. cerevisiae deletion strains, locus YOR290C, strain snf2, hits give low values 0.962 | S. cerevisiae deletion strains, locus YOR316C, strain cot1, hits give low values 0.991 | S. cerevisiae deletion strains, locus YPL051W, strain arl3, hits give low values 0.967 | S. cerevisiae deletion strains, locus YPL078C, strain atp4, hits give low values 0.961 | S. cerevisiae deletion strains, locus YPL106C, strain sse1, hits give low values 0.976 | S. cerevisiae deletion strains, locus YPL240C, strain hsp82, hits give low values 0.986 | S. cerevisiae deletion strains, locus YPL241C, strain CIN2, hits give low values 1.01 | S. cerevisiae deletion strains, locus YPL256C, strain CLN2, hits give low values 0.973 | S. cerevisiae deletion strains, locus YPR119W, strain clb2, hits give low values 0.99 | S. cerevisiae deletion strains, locus YPR141C, strain kar3, hits give low values 0.993 | S. cerevisiae deletion strains, locus YPR163C, strain tif3, hits give low values 0.973 | S. cerevisiae deletion strains, locus YPR167C, strain met16, hits give low values 0.979 | S. cerevisiae deletion strains, strain wtn01, hits give low values 0.969 | S. cerevisiae strains, strain wild type, hits give low values 1.01
